The text below walks through data of PubChem BioAssay (Tox21).

Records with an inconclusive call do not appear. The source made the active and inactive calls. Unless noted, calls follow the shape of the dose curve; as a rule, active = well fitted curve in the direction sought with a large enough effect in the repeat runs; inconclusive = weak or mixed curves; inactive = no such curve, though single readings can be large; an effect the other way counts as inactive or inconclusive.

The nature of experiment [1]: qHTS assay to identify small molecule antagonists of the estrogen related receptor (ERR) signaling pathway - cell viability counter screen (AID 1224818). Also: series mostly up to about 46 µM. The essentials: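 Fluorescence from CellTiter-Fluor, read 30 min after reagent addition at 37 C, measured viability of ERR cells exposed to compounds for 17.5 h. Cells had settled 6 h before dosing.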
Background: In qHTS, concentration-response curves come from the screen itself.

A short description of experiment [2]: qHTS assay to identify small molecule antagonists of the estrogen related receptor (ERR) signaling pathway (AID 1224819; also: nearly all actives have a fitted effect of over 50% in size; also: potency is read from the fitted curve at half-maximal effect). The method, boiled down: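 Luminescence readout (One-Glo, 30 min, RT) of ERR cell line after 18 h compound exposure at 37 C; cells seeded 2,000/well, pre-incubated 6 h, compounds pinned from DMSO stocks.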
A short description of experiment [3]: qHTS assay to identify small molecule agonists of the estrogen related receptor (ERR) signaling pathway (AID 1224820). Also: potency is read from the fitted curve at half-maximal effect. The essentials:
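Following a 6 h settling period, 2,000 ERR cells per well receive DMSO-dissolved compounds by pin tool and incubate 18 h at 37 C; agonist activity is scored from One-Glo luminescence read 30 min post-addition.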

Experiment [4] concerns estrogen-related receptor alpha (ERRalpha) with PGC-1alpha coactivator, human. Put plainly: qHTS assay to identify small molecule antagonists of the estrogen related receptor signaling pathway with the pleiotropic PPARgamma coactivator (PGC) (AID 1224821; calls by dose curve; also: nearly all actives have a fitted effect of over 50% in size; also: potency is read from the fitted curve at half-maximal effect). The method, boiled down:
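Screening used NTP's PGC/ERR cells, dosed via pin tool with compound in DMSO alongside positive and negative controls. After 18 h at 37 C, One-Glo reagent sat 30 min at room temperature before luminescence detection.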

The nature of experiment [5]: qHTS assay to identify small molecule antagonists of the estrogen related receptor signaling pathway with the pleiotropic PPARgamma coactivator (PGC) cell viability counter screen (AID 1224822; also: potency is read from the fitted curve at half-maximal effect). The essentials:
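Fluorescence read-out of CellTiter-Fluor after 30 min at 37 C; PGC/ERR cells, 2,000 per well, had been exposed to DMSO-dissolved compounds for 17.5 h following a 6 h pre-incubation.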

Experiment [6] in a line: qHTS assay to identify small molecule agonists of the estrogen related receptor signaling pathway with the pleiotropic PPARgamma coactivator (PGC) (AID 1224823). Also: potency is read from the fitted curve at half-maximal effect. The essentials: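 In this quantitative high-throughput screen, an 18 h, 37 C treatment of PGC/ERR cells with compounds in DMSO preceded a One-Glo luminescence read taken after 30 min at room temperature.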

For `CCCCCCCCCC(=O)NC(CN1CCOCC1)[C@H](O)c1ccccc1` (stereo not given in full), the Potency result in experiment [1], in experiment [3], in experiment [4], in experiment [5] and in experiment [6] was “inactive” in each case. Also, in experiment [2], the Potency was 17.4 µM (active).
`S=c1[nH]c(-c2ccccc2)cn1-c1ccccc1`: the Potency result in experiment [1], in experiment [2], in experiment [3], in experiment [4], in experiment [5] and in experiment [6] was “inactive” in each case.
Turning to `C#CCn1c(=O)c2c(ncn2C)n(C)c1=O`, the Potency entry in experiment [1], in experiment [2], in experiment [3], in experiment [4], in experiment [5] and in experiment [6] was “inactive” in each case.
For `Nc1nc2ccc(Cl)cc2n2c(-c3ccccc3)nnc12`, the Potency result in experiment [1], in experiment [2], in experiment [3], in experiment [4], in experiment [5] and in experiment [6] was “inactive” in each case.
For `CN(C)CCCc1cc(C(=O)Nc2ccc(-c3ccncc3)cc2)ccc1O`, the Potency result in experiment [1], in experiment [2], in experiment [3], in experiment [4], in experiment [5] and in experiment [6] was “inactive” in each case.
In the case of `C[C@@H](c1ncncc1F)[C@](O)(Cn1cncn1)c1ccc(F)cc1F`, the Potency result in experiment [1], in experiment [2], in experiment [3], in experiment [4], in experiment [5] and in experiment [6] was “inactive” each time.
As to `NC(=O)c1cc[n+](CC2=C(C(=O)O)N3C(=O)[C@@H](NC(=O)[C@@H](c4ccccc4)S(=O)(=O)[O-])[C@H]3SC2)cc1`, the Potency entry in experiment [1], in experiment [2], in experiment [3], in experiment [4], in experiment [5] and in experiment [6] was “inactive” each time.
Take `O=c1[nH]c2cc(Cl)ccc2c(O)c1-c1ccc(Oc2ccccc2)cc1`: the Potency entry in experiment [1], in experiment [2], in experiment [3], in experiment [4], in experiment [5] and in experiment [6] was “inactive” each time.
As for `CC(C)NC[C@@H](O)c1ccc(O)c(O)c1`, the Potency result in experiment [1], in experiment [2], in experiment [3], in experiment [4], in experiment [5] and in experiment [6] was “inactive” each time.
Regarding `NS(=O)(=O)c1cccc2c1c([N+](=O)[O-])cc1nc(O)c(O)nc12`, the Potency result in experiment [1], in experiment [2], in experiment [3], in experiment [4], in experiment [5] and in experiment [6] was “inactive” in each case.
For `C=C(C)C1CC=C(C(=O)O)CC1` (stereo not given), the Potency result in experiment [1], in experiment [2], in experiment [3], in experiment [4], in experiment [5] and in experiment [6] was “inactive” in each case.
With `CN1C2CCCC1CC(NC(=O)c1nn(C)c3ccccc13)C2` (stereo not given), the Potency entry in experiment [1], in experiment [2], in experiment [3], in experiment [4], in experiment [5] and in experiment [6] was “inactive” in each case.
In the case of `Clc1nccc2c1ccc1ccccc12`, the Potency result in experiment [1], in experiment [2], in experiment [3], in experiment [4], in experiment [5] and in experiment [6] was “inactive” in each case.
For the molecule `NC(N)=[N+]1CCc2ccccc2C1`, the Potency entry in experiment [1], in experiment [2], in experiment [3], in experiment [4], in experiment [5] and in experiment [6] was “inactive” in each case.
For the molecule `N#CC(C#N)=C(N)/C(C#N)=C/c1ccc(O)cc1`, the Potency entry in experiment [1], in experiment [2], in experiment [3], in experiment [4], in experiment [5] and in experiment [6] was “inactive” in each case.
As for `N#CC(=C(\N)Sc1ccccc1N)/C(C#N)=C(/N)Sc1ccccc1N`, the Potency result in experiment [1], in experiment [3], in experiment [5] and in experiment [6] was “inactive” each time. In addition, the Potency in experiment [2] was 10.2 µM (active); in experiment [4], 9.81 µM (active).
As to `Fc1cccc(/C=N/N=C/c2cccc(F)c2)c1`, the Potency result in experiment [1], in experiment [2], in experiment [4] and in experiment [5] was “inactive” in each case. In addition, the Potency in experiment [3] was 15.5 µM (active); in experiment [6], 12.3 µM (active).
As for `O=C(O)CCCC[C@@H]1CCSS1`, the Potency entry in experiment [1], in experiment [2], in experiment [3], in experiment [4], in experiment [5] and in experiment [6] was “inactive” in each case.
With `NCCNS(=O)(=O)c1cccc2c(Cl)cccc12`, the Potency result in experiment [1], in experiment [2], in experiment [3], in experiment [4], in experiment [5] and in experiment [6] was “inactive” throughout.
In the case of `O=C(O)C1CN(CCCP(=O)(O)O)CCN1` (stereo not given), the Potency entry in experiment [1], in experiment [2], in experiment [3], in experiment [4], in experiment [5] and in experiment [6] was “inactive” throughout.
Turning to `CN(CCCOc1ccc(Cc2ccccc2)cc1)CCC(=O)O`, the Potency result in experiment [1], in experiment [2], in experiment [3], in experiment [4], in experiment [5] and in experiment [6] was “inactive” each time.
For the molecule `NC(C(=O)N[C@@H]1C(=O)N2C(C(=O)O)=C(Cl)CS[C@H]12)c1ccccc1` (stereo not given in full), the Potency result in experiment [1], in experiment [2], in experiment [3], in experiment [4], in experiment [5] and in experiment [6] was “inactive” throughout.
Consider `N[C@H](C(=O)O)[C@H]1C[C@@H]1C(=O)O`, for which the Potency entry in experiment [1], in experiment [2], in experiment [3], in experiment [4], in experiment [5] and in experiment [6] was “inactive” throughout.
As to `Nc1nc2c(cnn2CCc2ccccc2)c2nc(-c3ccco3)nn12`, the Potency result in experiment [1], in experiment [2], in experiment [3], in experiment [4], in experiment [5] and in experiment [6] was “inactive” in each case.
As for `S=C(Nc1ccccc1)Nc1nccs1`, the Potency result in experiment [1], in experiment [2], in experiment [3] and in experiment [6] was “inactive” in each case. In addition, the Potency in experiment [4] is 0.81 µM (active); in experiment [5], 0.335 µM (active).
With `COCc1nc2c([nH]1)c(=O)n(C)c(=O)n2CC(C)C`, the Potency entry in experiment [1], in experiment [2], in experiment [3], in experiment [4], in experiment [5] and in experiment [6] was “inactive” throughout.
Regarding `COc1ccc2c(c1)c(CC(=O)O)c(C)n2C(=O)c1ccccc1`, the Potency entry in experiment [1], in experiment [2], in experiment [3], in experiment [4], in experiment [5] and in experiment [6] was “inactive” throughout.
For the molecule `Nc1ncnc2c1ncn2C1CCCO1` (stereo not given), the Potency result in experiment [1], in experiment [2], in experiment [3], in experiment [4], in experiment [5] and in experiment [6] was “inactive” in each case.
Turning to `O=C(O)c1cc(=O)cc(C(=O)O)[nH]1`, the Potency result in experiment [1], in experiment [2], in experiment [3], in experiment [4], in experiment [5] and in experiment [6] was “inactive” in each case.
For `O=c1[nH]c(=O)c2nc3ccccc3nc2[nH]1`, the Potency result in experiment [1], in experiment [2], in experiment [3], in experiment [4], in experiment [5] and in experiment [6] was “inactive” throughout.
